Holding throughout (set-up): scale not given: direction of the effect not stated beside the values
In test [1] the target is Protein translocase subunit SecA (Escherichia coli (strain K12)) (UniProt P10408). Briefly: Assay to Identify E. coli SecA ATPase Inhibitors. The class given is functional. As to conditions: 30 µM.
Test [2] has as its target T1, Ubiquitin-activating enzyme e1, putative (Leishmania donovani (strain BPK282A1)) (UniProt E9BSI1).
T1 sequence (whole entry): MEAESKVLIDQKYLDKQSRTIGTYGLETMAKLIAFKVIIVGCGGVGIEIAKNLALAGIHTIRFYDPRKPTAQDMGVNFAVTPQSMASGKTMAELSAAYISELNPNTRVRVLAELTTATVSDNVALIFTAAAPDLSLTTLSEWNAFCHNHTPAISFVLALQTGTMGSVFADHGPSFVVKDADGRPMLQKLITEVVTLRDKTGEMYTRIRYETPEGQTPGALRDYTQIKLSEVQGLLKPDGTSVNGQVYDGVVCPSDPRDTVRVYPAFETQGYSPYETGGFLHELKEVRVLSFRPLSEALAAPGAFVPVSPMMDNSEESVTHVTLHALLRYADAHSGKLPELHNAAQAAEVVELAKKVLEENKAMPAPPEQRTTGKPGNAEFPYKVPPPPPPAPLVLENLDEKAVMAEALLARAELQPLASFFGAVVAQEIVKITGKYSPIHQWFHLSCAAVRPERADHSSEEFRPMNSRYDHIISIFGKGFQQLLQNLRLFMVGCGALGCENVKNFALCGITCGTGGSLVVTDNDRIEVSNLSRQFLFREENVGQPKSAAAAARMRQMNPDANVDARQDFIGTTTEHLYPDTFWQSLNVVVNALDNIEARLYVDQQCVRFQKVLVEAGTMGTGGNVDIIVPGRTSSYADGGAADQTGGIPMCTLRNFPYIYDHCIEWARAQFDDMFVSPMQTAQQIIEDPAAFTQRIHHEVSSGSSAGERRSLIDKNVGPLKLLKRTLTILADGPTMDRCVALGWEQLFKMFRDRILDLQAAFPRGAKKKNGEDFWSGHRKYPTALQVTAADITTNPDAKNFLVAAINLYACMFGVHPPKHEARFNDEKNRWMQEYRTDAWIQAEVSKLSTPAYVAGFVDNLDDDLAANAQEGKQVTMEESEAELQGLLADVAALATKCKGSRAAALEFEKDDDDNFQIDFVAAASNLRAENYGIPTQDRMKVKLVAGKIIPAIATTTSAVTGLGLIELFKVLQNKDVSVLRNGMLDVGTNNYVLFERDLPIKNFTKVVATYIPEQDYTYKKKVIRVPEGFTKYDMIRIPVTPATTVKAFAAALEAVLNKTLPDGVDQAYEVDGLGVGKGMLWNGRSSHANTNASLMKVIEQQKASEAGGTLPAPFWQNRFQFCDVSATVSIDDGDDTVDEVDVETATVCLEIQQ
Put plainly: Leishmania donovani Ubiquitin Activating Enzyme (LdE1). The class given is functional. As to conditions: 30 µM.

The target of test [3] is AMP-activated protein kinase, AMPK (Homo sapiens) (UniProt P54646+O43741+P54619+Q9UGJ0+Q9Y478+Q13131+Q9UGI9). Briefly: AMP-dependent Kinase enzyme assay. An in vitro enzyme assay that detects ADP turnover that is directly proportional to AMPK activity. This uses naive AMPK that is activated during the assay with MK-8722. The following applies: 30 µM. The class given is functional.

Test [4] addresses Sialic acid-binding Ig-like lectin 9 (Homo sapiens) (UniProt Q9Y336). Put plainly: Hs-Siglec9 ALPHAscreen SOP 20170721. The following applies: 10 µM. (Bead proximity is the source of the signal in Alpha formats.)
In the next test the test system is Trypanosoma cruzi. Put plainly: Trypanosoma cruzi phosphomannomutase and mannose-1-phosphate guanylyltransferase assay. The class given is functional. The following applies: 10 µM.
Test [5] has as its target T2, Arginase-2, mitochondrial (Homo sapiens) (UniProt P78540).
T2 sequence (whole entry): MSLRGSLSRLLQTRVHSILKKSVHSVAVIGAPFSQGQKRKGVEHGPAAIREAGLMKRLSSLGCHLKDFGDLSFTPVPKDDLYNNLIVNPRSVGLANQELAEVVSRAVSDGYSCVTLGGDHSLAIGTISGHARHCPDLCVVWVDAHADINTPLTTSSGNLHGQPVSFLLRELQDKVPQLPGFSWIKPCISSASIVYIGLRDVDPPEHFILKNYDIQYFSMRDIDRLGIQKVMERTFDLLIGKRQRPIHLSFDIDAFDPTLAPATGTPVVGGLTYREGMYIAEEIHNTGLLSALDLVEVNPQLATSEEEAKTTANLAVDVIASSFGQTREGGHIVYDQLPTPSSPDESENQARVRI
Put plainly: in vitro enzyme assay to detect the production of urea directly proportional to the activity of Arginase II. Also: in the data most compounds retested in dose-response had high values. The class given is functional. As to conditions: 33.3 µM.

Test [6] addresses T3, Proteasome subunit beta (Trypanosoma cruzi) (UniProt O96673).
T3 sequence (whole entry): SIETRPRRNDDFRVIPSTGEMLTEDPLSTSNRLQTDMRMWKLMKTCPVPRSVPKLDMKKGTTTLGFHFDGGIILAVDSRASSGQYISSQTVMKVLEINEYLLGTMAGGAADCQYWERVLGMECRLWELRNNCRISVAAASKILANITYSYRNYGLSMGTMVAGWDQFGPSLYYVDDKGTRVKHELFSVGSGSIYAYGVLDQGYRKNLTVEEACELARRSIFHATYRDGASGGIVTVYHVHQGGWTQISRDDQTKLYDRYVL
Briefly: Trypanosoma cruzi proteasome chymotrypsin-like activity (TcProtChymo) assay. Also: in the data most compounds retested in dose-response had high values. The class given is functional. The following applies: 9.37 µM.

The species named for another test is Homo sapiens. Put plainly: To identify inhibition of the IFN signalling (Jak-Stat) pathway via expression of an eGFP reporter gene under the control of an IFN-stimulated response element (ISRE) containing MxA promoter. The class given is functional. As to conditions: 30 µM. On the technique in general: A reporter such as luciferase makes a cellular process visible.

Test [7] addresses T4, Tyrosyl-tRNA synthetase, putative (Trypanosoma cruzi (strain CL Brener)) (UniProt Q4DSP6).
T4 sequence (whole entry): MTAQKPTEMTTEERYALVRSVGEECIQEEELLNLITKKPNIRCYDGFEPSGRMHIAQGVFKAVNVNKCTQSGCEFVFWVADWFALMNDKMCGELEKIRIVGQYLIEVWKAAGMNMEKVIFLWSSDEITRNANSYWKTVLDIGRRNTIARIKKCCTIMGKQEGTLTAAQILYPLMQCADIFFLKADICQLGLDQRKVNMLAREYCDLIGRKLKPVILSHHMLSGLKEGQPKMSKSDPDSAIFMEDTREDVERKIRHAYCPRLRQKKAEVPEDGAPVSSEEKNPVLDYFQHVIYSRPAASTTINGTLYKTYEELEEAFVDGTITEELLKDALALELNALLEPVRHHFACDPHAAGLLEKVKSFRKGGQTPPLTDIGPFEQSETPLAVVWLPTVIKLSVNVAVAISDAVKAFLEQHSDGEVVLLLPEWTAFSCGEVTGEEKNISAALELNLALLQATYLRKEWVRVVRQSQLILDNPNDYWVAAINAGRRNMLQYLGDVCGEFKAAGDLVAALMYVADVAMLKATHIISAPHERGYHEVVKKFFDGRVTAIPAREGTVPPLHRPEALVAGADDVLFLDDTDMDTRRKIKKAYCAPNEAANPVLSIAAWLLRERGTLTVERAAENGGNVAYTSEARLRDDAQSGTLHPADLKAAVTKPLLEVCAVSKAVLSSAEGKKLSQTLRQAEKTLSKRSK
Briefly: Trypanosoma cruzi tyrosyl tRNA synthetase (TcYRS) _High Tyrosine SOP. Also: in the data most compounds retested in dose-response had high values. The class given is functional. The following applies: 30 µM.

In test [8] the target is T4, Tyrosyl-tRNA synthetase, putative (Trypanosoma cruzi (strain CL Brener)). Put plainly: Trypanosoma cruzi tyrosyl tRNA synthetase (TcYRS) SOP. The class given is functional. The following applies: 30 µM.
The target of test [9] is Chromo domain-containing protein 1 (Saccharomyces cerevisiae (strain ATCC 204508 / S288c) (Baker's yeast)) (UniProt P32657). Briefly: ScCHD-1 Enzyme Inhibition Assay. Also: in the data most compounds retested in dose-response had high values. The class given is functional. As to conditions: 30 µM.
Sequence of Chromo domain-containing protein 1 (Saccharomyces cerevisiae (strain ATCC 204508 / S288c) (Baker's yeast)) (P32657 whole entry, the tested form may be a part): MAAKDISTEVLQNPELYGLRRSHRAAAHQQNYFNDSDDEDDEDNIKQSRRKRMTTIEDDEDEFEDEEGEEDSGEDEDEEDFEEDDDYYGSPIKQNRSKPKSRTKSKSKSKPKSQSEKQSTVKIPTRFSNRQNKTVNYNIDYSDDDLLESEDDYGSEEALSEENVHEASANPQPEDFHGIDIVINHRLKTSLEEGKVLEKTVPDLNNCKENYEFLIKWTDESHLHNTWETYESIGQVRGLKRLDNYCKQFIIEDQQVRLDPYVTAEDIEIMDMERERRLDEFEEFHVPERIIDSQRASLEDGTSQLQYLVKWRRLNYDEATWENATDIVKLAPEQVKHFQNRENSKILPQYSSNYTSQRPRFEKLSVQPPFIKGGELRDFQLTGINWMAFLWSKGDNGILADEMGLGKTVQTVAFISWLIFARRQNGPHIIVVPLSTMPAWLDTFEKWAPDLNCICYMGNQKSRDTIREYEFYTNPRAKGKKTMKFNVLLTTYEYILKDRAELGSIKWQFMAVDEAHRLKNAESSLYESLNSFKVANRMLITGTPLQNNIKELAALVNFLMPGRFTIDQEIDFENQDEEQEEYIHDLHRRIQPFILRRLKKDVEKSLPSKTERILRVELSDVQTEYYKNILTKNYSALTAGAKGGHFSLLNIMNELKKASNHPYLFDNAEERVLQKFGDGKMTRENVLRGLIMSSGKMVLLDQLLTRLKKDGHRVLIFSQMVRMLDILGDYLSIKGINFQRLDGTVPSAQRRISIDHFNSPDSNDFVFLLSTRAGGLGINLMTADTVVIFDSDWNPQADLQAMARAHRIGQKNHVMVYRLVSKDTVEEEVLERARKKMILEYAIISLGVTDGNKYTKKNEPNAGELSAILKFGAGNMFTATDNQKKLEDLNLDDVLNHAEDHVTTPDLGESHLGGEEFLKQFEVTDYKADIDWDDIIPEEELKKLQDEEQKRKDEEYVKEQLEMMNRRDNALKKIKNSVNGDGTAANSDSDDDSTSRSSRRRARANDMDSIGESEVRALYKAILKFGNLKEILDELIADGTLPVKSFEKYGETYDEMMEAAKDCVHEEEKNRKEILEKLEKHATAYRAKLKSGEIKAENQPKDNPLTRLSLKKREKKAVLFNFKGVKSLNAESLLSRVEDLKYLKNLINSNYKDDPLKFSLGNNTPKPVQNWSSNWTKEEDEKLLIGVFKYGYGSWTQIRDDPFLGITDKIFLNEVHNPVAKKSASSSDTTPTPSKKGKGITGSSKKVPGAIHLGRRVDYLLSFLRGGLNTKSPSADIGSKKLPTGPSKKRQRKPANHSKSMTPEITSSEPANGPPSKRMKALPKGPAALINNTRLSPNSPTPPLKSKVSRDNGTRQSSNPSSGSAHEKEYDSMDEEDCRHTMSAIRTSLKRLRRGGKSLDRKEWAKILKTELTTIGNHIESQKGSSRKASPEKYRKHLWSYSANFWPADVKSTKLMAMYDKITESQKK

SMILES strings stand for the structures. For some of these results: Potency and affinity values are given separately.

Sequence of Sialic acid-binding Ig-like lectin 9 (Homo sapiens) (Q9Y336 whole entry): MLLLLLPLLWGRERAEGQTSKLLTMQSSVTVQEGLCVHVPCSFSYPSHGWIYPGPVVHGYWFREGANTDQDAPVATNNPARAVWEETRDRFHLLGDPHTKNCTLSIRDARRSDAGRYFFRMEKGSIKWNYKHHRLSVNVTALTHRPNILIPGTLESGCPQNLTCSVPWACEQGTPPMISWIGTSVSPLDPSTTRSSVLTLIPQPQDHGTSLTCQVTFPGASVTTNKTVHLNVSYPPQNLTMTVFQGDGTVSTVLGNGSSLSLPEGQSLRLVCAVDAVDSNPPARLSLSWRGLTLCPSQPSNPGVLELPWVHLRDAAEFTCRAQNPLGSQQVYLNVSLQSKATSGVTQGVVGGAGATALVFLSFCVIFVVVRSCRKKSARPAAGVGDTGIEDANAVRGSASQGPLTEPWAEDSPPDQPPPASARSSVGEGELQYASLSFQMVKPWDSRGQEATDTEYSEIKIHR
Sequence of Protein translocase subunit SecA (Escherichia coli (strain K12)) (P10408 whole entry): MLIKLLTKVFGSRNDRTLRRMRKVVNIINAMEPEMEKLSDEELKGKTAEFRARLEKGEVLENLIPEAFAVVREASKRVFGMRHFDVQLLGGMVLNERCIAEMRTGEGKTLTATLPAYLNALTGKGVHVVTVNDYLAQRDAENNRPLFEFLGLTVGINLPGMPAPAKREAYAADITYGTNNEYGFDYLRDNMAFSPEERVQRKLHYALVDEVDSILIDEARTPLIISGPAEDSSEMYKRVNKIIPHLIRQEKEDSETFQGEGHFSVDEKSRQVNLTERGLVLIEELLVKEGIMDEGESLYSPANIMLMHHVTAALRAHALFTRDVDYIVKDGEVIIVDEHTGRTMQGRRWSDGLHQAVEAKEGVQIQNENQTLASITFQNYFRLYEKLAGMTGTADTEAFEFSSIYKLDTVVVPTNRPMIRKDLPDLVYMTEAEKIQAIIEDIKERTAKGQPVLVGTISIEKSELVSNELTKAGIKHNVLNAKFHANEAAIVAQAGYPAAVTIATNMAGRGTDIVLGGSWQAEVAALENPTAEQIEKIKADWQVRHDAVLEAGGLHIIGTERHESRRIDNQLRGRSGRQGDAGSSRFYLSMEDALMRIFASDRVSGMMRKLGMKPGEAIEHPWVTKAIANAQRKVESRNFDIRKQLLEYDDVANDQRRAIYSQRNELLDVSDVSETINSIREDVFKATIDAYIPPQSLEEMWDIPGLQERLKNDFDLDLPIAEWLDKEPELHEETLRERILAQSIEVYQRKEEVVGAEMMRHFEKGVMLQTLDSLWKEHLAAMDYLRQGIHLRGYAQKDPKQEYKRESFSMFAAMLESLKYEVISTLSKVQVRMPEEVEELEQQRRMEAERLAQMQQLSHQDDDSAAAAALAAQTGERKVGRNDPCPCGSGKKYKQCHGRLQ

In the case of `CCC(=O)N1CCC(c2nc3ccc(NC(C)C)cn3n2)CC1`, the Percent Effect in test [1] is -5.82%; in test [2], -5.41%; in test [3], -88.4%; in test [4], 0.275%; with Trypanosoma cruzi, -1.56%; in [5] it was -0.833%. For the same compound, the Percent Effect in test [6] is 1.44%; in the test filed under Homo sapiens it was -2.11%; in test [7], 1.98%; in [8] it was 1.22%; in test [9], -4.18%.
Turning to `O=C(NCCNc1ccc(C(F)(F)F)cn1)c1ccc(Br)cc1F`, the Percent Effect in test [1] is -3.12%; in [2], 10.4%; in test [3] it was 7.24%; in test [4] it was -16.8%; in the test on Trypanosoma cruzi, -5.39%; in test [5], -2.74%. Also, the Percent Effect in test [6] was 11.9%; in the test listed under Homo sapiens, 6.29%; in test [7] it was 3.81%; in [8] it was 14.1%; in [9], -26.3%.
As to `COc1cc2nc(C)n(CC(=O)NCCCN(C)C)c(=O)c2cc1OC`, the Percent Effect in [1] is -0.823%; in test [2], 20%; in test [3], -6.34%; in test [4], -3.21%; in the test with Trypanosoma cruzi, 4.13%; in test [5], -2.99%. The Percent Effect was 17.4% in [6]; 12.2% in the test filed under Homo sapiens; 6.35% in [7]; 15.4% in test [8]; -9.62% in [9].
As for `Cc1nc(CN(C)C2CCN(CC(=O)N3CCOCC3)C2)no1` (stereo unspecified), the Percent Effect in [1] is -3.5%; in [2], 18.9%; in [3], -5.27%; in test [4], -3.82%; in the test with Trypanosoma cruzi, -3.62%; in test [5], -3.14%. Also, the Percent Effect is 1.98% in test [6]; 1.74% in the test listed under Homo sapiens; 5.94% in [7]; 18.3% in [8]; -3.28% in test [9].
Consider `Cc1ccc(N2CCN(C(=O)COc3nccc(C)n3)CC2)nn1`, for which the Percent Effect in test [1] is -4.66%; in test [2], 21.9%; in [3], -13.9%; in [4], 17.7%; in the test on Trypanosoma cruzi it was 7.44%; in test [5] it was 6.36%. Further, the Percent Effect in [6] was 11.4%; in the test listed under Homo sapiens it was 16%; in test [7], 7.53%; in [8], 17.5%; in [9], -9.03%.
As to `Cn1cc(Cl)cc1C(=O)N1CCCN(Cc2cccs2)CC1`, the Percent Effect in test [1] was -2.72%; in [2], -10.5%; in test [3] it was 7.51%; in test [4], -1.79%; in the test on Trypanosoma cruzi, 1.32%; in [5], 1.53%. For the same compound, the Percent Effect in [6] was -1.34%; in the test filed under Homo sapiens, -3.88%; in test [7], 4.41%; in test [8], 0%; in test [9], 7.24%.
Consider `CC(C)CCN1CCN(Cc2nc(C3CC3)no2)CC1`, for which the Percent Effect was -7.83% in test [1]; -2.7% in test [2]; 1.67% in test [3]; -0.524% in test [4]; 1.17% in the test with Trypanosoma cruzi; -0.417% in [5]. In addition, the Percent Effect in test [6] was 9.38%; in the test filed under Homo sapiens, 2.9%; in test [7], 2.97%; in [8], -3.66%; in test [9], -0.984%.
Turning to `COc1ccccc1OCc1cc(C(=O)N2CC(O)C2)n[nH]1`, the Percent Effect in test [1] was -4.46%; in [2] it was 4.17%; in test [3], 141%; in [4], -2.11%; in the test on Trypanosoma cruzi it was -0.875%; in [5], 3.09%. Besides, the Percent Effect was 6.49% in test [6]; 1.4% in the test listed under Homo sapiens; 4.21% in test [7]; 10.3% in test [8]; -1.24% in test [9].
For `CCC(=O)N1CCN(C(=O)CCn2cccn2)CC1`, the Percent Effect in test [1] is -1.61%; in test [2], 24.3%; in test [3], -7.17%; in test [4], 0.998%; in the test on Trypanosoma cruzi, 6.96%; in [5], 0.554%. For the same compound, the Percent Effect was 8.62% in test [6]; 5.89% in the test listed under Homo sapiens; 6.93% in test [7]; 25.6% in test [8]; -6.76% in [9].
In the case of `O=S(=O)(Nc1cnn(C2CCOCC2)c1)c1ccc(F)c(F)c1`, the Percent Effect in [1] is -2.82%; in test [2] it was -2.6%; in [3], -3.09%; in test [4], 9.32%; in the test with Trypanosoma cruzi it was -5.03%; in test [5] it was -8.39%. In addition, the Percent Effect in [6] is 8.01%; in the test filed under Homo sapiens, -0.875%; in [7], -1.06%; in test [8], 3.85%; in test [9], -2.49%.
Turning to `CC(C)Oc1cccc(C(=O)C2CCCN(C(=O)c3ncn[nH]3)C2)c1` (stereo unspecified), the Percent Effect was -0.804% in test [1]; -2.7% in test [2]; -3.49% in test [3]; 0.785% in test [4]; 7.92% with Trypanosoma cruzi; -1.91% in test [5]. In addition, the Percent Effect in test [6] was 21.6%; in the test listed under Homo sapiens it was 3.35%; in test [7], 6.88%; in test [8] it was 12.2%; in test [9], -3.93%.

Values taken from ChEMBL document CHEMBL3988442, “University of Dundee, Small-Polar-MMV Screening Library” (2021).
